Bioassay records: PubChem, several laboratories
Rows were chosen to be rich in hits. Some 1.9% of all compounds tested hit in one or more screens of this group.
Measles CPE: protection of cells from measles virus; Measles virus-infected cells, CPE protection, absorbance; protection (pct of control), % at 4 µM; 140,000 compounds, 1.5% hits; in the data active means protection mostly above about 24%, no sharp cut-off; inactive means mostly below about 26%
sEH act: increases human soluble epoxide hydrolase activity. activation, % at 2 µM. 91,000 compounds, 0.04% hits. P34913. purified human sEH enzymatic activity, activator screen; in the data active means activation above about 37%
Target sequence (P34913 whole entry, looked up): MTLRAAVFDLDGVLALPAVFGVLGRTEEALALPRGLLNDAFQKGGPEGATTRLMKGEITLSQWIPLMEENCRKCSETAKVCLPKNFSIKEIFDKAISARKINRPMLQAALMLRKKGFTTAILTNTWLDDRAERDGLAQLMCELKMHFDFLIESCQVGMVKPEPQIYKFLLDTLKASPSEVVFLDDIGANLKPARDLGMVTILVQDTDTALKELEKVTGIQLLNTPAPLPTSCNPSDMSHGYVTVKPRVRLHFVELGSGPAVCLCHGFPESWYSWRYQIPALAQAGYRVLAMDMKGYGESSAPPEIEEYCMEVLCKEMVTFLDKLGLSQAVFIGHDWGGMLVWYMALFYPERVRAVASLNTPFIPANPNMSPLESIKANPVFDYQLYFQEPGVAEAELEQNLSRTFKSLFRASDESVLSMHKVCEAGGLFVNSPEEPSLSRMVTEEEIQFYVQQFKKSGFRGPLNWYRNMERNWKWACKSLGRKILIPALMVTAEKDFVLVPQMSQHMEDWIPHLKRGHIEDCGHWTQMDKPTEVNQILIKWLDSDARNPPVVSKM
cytoskel mod: modifiers of cytoskeleton assembly; HUVEC TNFa F-actin phalloidin imaging, high content; 91,000 compounds, 0.18% hits; inhibition, % at 2 µM; AID 836;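 active means inhibition above the batch mean plus 3 SD and confirmed as a hit by visual image inspection, cut at about 30% in these data, passing the limit was not always enough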
sEH inhibitor: blocks human soluble epoxide hydrolase activity. P34913. recombinant human sEH enzymatic activity assay. inhibition, % at 2 µM. 91,000 compounds, 0.34% hits. AID 707; in the data active means inhibition above about 80%
Calb biofilm kill: kills Candida albicans biofilms | C. albicans biofilm + clotrimazole, Alamar Blue | 85,000 compounds, 0.14% hits | inhibition, % at 6 µM;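 active means inhibition above 20%; inactive means inhibition below 20%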;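 further: preformed 24 hr biofilms exposed to compound for 48 hr; 0% = biofilm without compound and 100% = blank killed by clotrimazole plus chlorhexidine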
The depositor's hits bear a star; . = no result given.

SMILES	Measles CPE	sEH act	cytoskel mod	sEH inhibitor	Calb biofilm kill
CCOC(=O)C1=C(C)NC(=O)C1CC(=O)O (stereo unspecified)	12	.	.	.	.
Cc1cc(C)c(C#N)c(SCc2c(F)cccc2[N+](=O)[O-])n1	0	.	.	.	.
Clc1cccc(N/N=C/c2ccc(N3CCOCC3)s2)c1	7	.	.	.	.
O=S(=O)(NCc1ccccc1)c1cccc2cccnc12	43*	16	-2	-13	2
Cc1cc2nc(-c3ccc(SCC(=O)N4CCOCC4)nc3)[nH]c2cc1C	21	-62	7	61	11
O=C(COc1ccc(S(=O)(=O)N2CCCCC2)cc1)NCc1cccnc1	7	8	6	-12	3
Cc1cccc2c1-c1sc(C(=O)Nc3nccs3)cc1CO2	21	53*	1	-52	4
CCOc1cc(C(=O)NCC(C)CN(C)C)cc(OCC)c1OCC (stereo unspecified)	13	23	3	-20	2
COc1cc(NC(=O)NCc2ccncc2)cc(OC)c1OC	8	16	.	-15	3
O=C(c1ccc(NC2=NC3CS(=O)(=O)CC3S2)cc1)N1CCc2ccccc2C1 (stereo unspecified)	7	.	.	.	29*
CSCCC(=O)N1C(C)CCCC1C(=O)O (stereo unspecified)	26*	3	.	-6	7
CCOC(=O)CNNC(=O)Nc1ccc(Cl)c(Cl)c1	21*	.	.	.	.
COCCn1c(-c2cccc([N+](=O)[O-])c2)nc2c1c(=O)[nH]c(=O)n2Cc1ccccc1	27*	.	.	.	.
CN1CCN(c2ccccc2NC(=O)C(Cc2ccccc2)n2cccc2)CC1 (stereo unspecified)	12	6	-1	-6	.
CC(=O)Nc1cccc(-c2csc(NCc3ccco3)n2)c1	27*	9	-33	-10	4
COc1ccc2c(c1)c(=O)oc1cc(OCC(=O)N3CCc4ccccc4C3)ccc12	2	-1	-33	3	-6
CC(=O)N1CCN(c2ccccc2NC(=O)COc2ccc(Cl)cc2Cl)CC1	8	-16	5	20	4
Cc1cc(C(=O)CSc2n[nH]c(N)n2)c(C)n1-c1ccccc1	26*	1	17	1	.
CC1=NNC(=O)C1CCC(=O)N/N=C\c1ccccc1[N+](=O)[O-] (stereo unspecified)	24	-4	-1	6	.
COc1ccccc1NC(=O)CCC(=O)O	71*	-6	-8	8	8
CCNC(=O)C(Sc1ccccc1)c1ccccc1 (stereo unspecified)	30*	2	-13	0	5
O=C(CNC(=O)c1cccc(F)c1)N/N=C/c1cccc([N+](=O)[O-])c1	9	.	.	.	.
CCN(CC)S(=O)(=O)c1cccc(C(=O)NCCc2ccccc2)c1	.	-81	-9	81*	5
Cc1nc(-c2ccccc2)cc(N2CCCC2)n1	33*	1	-2	-3	.
Cc1ccc(NC(=O)C(Nc2ccccc2)c2ccccc2)cc1 (stereo unspecified)	11	.	.	.	.
SMILES	Measles CPE	sEH act	cytoskel mod	sEH inhibitor	Calb biofilm kill
O=C(NCCOc1ccccc1F)c1cc(F)c(F)cc1Cl	33*	.	.	.	.
COc1ccc(NC(=S)N2CCNC(=O)C2CC(=O)Nc2ccc(C)cc2)cc1 (stereo unspecified)	33	.	.	.	.
CSCCC1(C(=O)O)NC(c2ccccc2O)C2C(=O)N(C(C)C)C(=O)C21 (stereo unspecified)	15	-3	-4	5	-4
COc1ccc(NS(=O)(=O)c2ccc(NC(=O)c3ccc(N(C)S(C)(=O)=O)cc3)cc2)c(OC)c1	8	.	.	.	.
O=C(C1Cc2ccccc2CN1S(=O)(=O)c1ccc(F)cc1)N1CCOCC1 (stereo unspecified)	4	5	.	-6	6
CCN(CC)S(=O)(=O)c1ccc(-n2cnnn2)c(C)c1	48*	8	34	-14	6
CCNc1nnc(-c2ccc(C)cc2)o1	39*	.	18	.	7
Cc1c(NC(=O)CCCCCN2C(=O)C3C4C=CC(C4)C3C2=O)c(=O)n(-c2ccccc2)n1C (stereo unspecified)	7	.	.	.	-1
CN1CCN(c2nc3c(c(=O)[nH]c(=O)n3C)n2CC(N)=O)CC1	29*	-8	8	9	7
COc1ccc(N2CCN(c3ncccn3)CC2)cc1	28*	6	1	-7	.
Cc1ccccc1Nc1nc(N)nc(CN(C)Cc2ccccc2Cl)n1	12	.	.	.	.
CC1(C)CC2(CC(C)(C)NC(=O)N2)NC(=O)N1	10	-3	3	2	6
O=C(NCC1CCCO1)C(=Cc1cccc([N+](=O)[O-])c1)C(=O)NCC1CCCO1 (stereo unspecified)	17	.	.	.	.
CSc1ncc(Cl)c(C(=O)Nc2nnc(SC/C=C/c3ccccc3)s2)n1	51*	-1	-4	-1	4
CCOc1ccc(-n2c(SCC(=O)Nc3ccccc3C)n[nH]c2=O)cc1	15	2	15	-3	8
COc1ccc(C(=O)N2CCN(c3ccc([N+](=O)[O-])c(-n4nc(C)cc4C)c3)CC2)cc1	23*	.	.	.	.
COc1cc(C)nc(Oc2ccc(OCCOc3ccc(C)cc3)nn2)n1	4	18	-74	-18	3
Cc1c([N+](=O)[O-])c(C(=O)N2CCCC2)nn1C	69*	20	11	-22	.
O=C(COc1c(F)c(F)c(C(F)(F)F)c(F)c1F)Nc1ccc(N2CCOCC2)c(Cl)c1	5	-83	36	83*	9
Cc1ccc(C(=O)Nc2cc(C(C)C)c(O)c(C(C)C)c2)cc1	3	.	.	.	.
COc1ccc(CCNC(=O)CN2CCC(C)CC2)cc1OC	32*	1	-5	1	.
COc1cc(CC(C#N)(CO)c2nc3ccccc3[nH]2)ccc1OC(F)F (stereo unspecified)	15	.	.	.	.
CCOC(=O)C1=C(C)NC(C)=C(C(=O)OCC)C1c1nc2ccccc2[nH]1	.	-1	-14	-1	.
COCCCNC(=O)c1ccc(C(=O)NCCCOC)cc1	5	-10	19	8	9
NC(=O)CC(NC(=O)OCc1ccccc1)C(=O)O (stereo unspecified)	23	10	5	-11	0
SMILES	Measles CPE	sEH act	cytoskel mod	sEH inhibitor	Calb biofilm kill
O=C(NCCOc1ccccc1)C(c1ccccc1)c1ccccc1	23	-7	11	9	.
Cc1cc(C)c2c(c1)cc(C)c1nnc(SCC(=O)Nc3ccc(S(=O)(=O)N4CCCCC4)cc3)n12	50*	.	.	.	.
COc1ccc(Nc2ccnc(Nc3ccc(OC)cc3)n2)cc1	6	.	.	.	.
CC(=O)NC(=S)Nc1ccc(NC(=O)COc2ccc(Cl)cc2Cl)cc1	22	-82	-57	82*	.
CCCc1[nH]nc2c1C(c1ccncc1)C(C#N)=C(N)O2 (stereo unspecified)	10	.	5	.	-2
Cc1nnn(C23CC4CC(CC(C(=O)NN)(C4)C2)C3)n1	33*	.	.	.	.
CCCNC(=O)N1CCN(S(=O)(=O)c2ccc(C)c(C)c2)CC1	.	6	0	-5	20*
Cc1cccc(C2(c3cccc(C)c3)CC2C(=O)Nc2ccc([N+](=O)[O-])cc2O)c1 (stereo unspecified)	13	.	.	.	.
CCC(C)Cn1c(S(=O)(=O)O)nc2ccccc21 (stereo unspecified)	50*	1	3	0	4
Cc1nccc(-c2ccc(-n3cnc4ccccc43)cc2)n1	29*	-9	-1	9	0
COc1ccc(NC(=O)CSc2nc3ccccc3n2-c2ccccc2)c([N+](=O)[O-])c1	22	.	.	.	.
O=C(COc1ccc(Br)cc1)N1CCN(c2ccccc2)CC1	35*	14	6	-11	4
COC(=O)c1nc(NC(=O)c2ccc(Br)cc2)n[nH]1	4	2	-16	-4	9
